Here are results for 18 compounds from PubChem BioAssay (NCATS).

A short description of test [1]: qHTS assay for measurement of the activity of small molecule inhibitors on Zika virus induced Caspase-3 activity in human iPSC derived neural progenitor cells (hNPCs) (AID 1224857). Note: nearly all actives have a fitted effect of over 65% in size. A digest of the protocol: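 Zika virus (2 FFU/cell) infection of human iPSC-derived NPCs, 6 h, following 1 h compound preincubation. Read-out: Caspase-Glo 3/7 luminescence.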
A general note: In qHTS, concentration-response curves come from the screen itself.

A short description of test [2]: qHTS assay for measurement of the activity of small molecule inhibitors on Zika virus induced Caspase-3 activity in human astrocytoma cells (AID 1224859). The procedure, abridged: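 Caspase activation in ZIKV-infected SNB-19 cells (2 FFU/cell, 6 h) measured by Caspase-Glo 3/7 luminescence after 30 min RT; compound pre-incubated 1 h; normalised to uninfected and infected controls.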

Test [3] can be described thus: Natriuretic polypeptide receptor (hNpr1) antagonism - Pilot counterscreen GloSensor control cell line (AID 1347045; calls by dose curve; note: series mostly up to about 38 µM). A digest of the protocol:
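The SNP-driven cGMP luminescence signal (50 uM, 20 min, room temperature) was measured in GloSensor HEK293 control cells. Compounds were tested as a LOPAC titration series and preincubated for 30-50 min.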
For orientation: The purpose of a counterscreen is to sort out artefacts and off-target activity.

The target in test [4] is Atrial natriuretic peptide receptor 1 (Homo sapiens) (UniProt P16066). Put plainly: Natriuretic polypeptide receptor (hNpr1) antagonism - Pilot screen (AID 1347049; calls by dose curve;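 note: HEK293 cells with hNpr1 and GloSensor cGMP luciferase stimulated by 0.1 nM hNppA; agonist-evoked cGMP luminescence read 20 min after hNppA addition; series mostly up to about 58 µM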). A digest of the protocol: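 Receptor antagonism read as cGMP-dependent luminescence in hNpr1/pGS-40F HEK293 cells: pre-read after 30 min compound exposure, post-read 20 min after hNppA agonist at 0.1 nM final, all at room temperature, protected from light; A-71915 titration as control.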

Test [5] concerns the target Atrial natriuretic peptide receptor 2 (Homo sapiens) (UniProt P20594). Put plainly: Natriuretic polypeptide receptor (hNpr2) antagonism - Pilot subtype selectivity assay (AID 1347050; calls by dose curve). A digest of the protocol: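 Antagonist mode: compounds (LOPAC1280, seven 1:5 dilutions) added 30 min before 1 nM hNppC stimulation of hNpr2-HEK293 cGMP-sensor cells; luminescence read before and 20 min after agonist at ambient temperature.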

A short description of test [6]: NS1 protein of Zika virus - qHTS assay to identify small molecule inhibitors in human HEK 293 cells (AID 1347053). Note: series mostly up to about 46 µM; nearly all actives have a fitted effect of over 55% in size. The procedure, abridged: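 In this cell-based screen, HEK 293 cultures received compound for one hour before Zika MR766 at MOI = 0.5. NS1 was quantified 24 hours later by TR-FRET, normalized to virus-free wells and infected wells.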
The target of test [7] is T1, Tyrosine-protein phosphatase non-receptor type substrate 1 (Homo sapiens) + Leukocyte surface antigen CD47 (Homo sapiens) (UniProt P78324+Q08722). Nature of the test: CD47-SIRPalpha protein protein interaction - LANCE assay qHTS validation (AID 1347057; active = well fitted curve in the direction sought with a large enough effect in the signal ratio, with a control signal flat, not every such curve was filed as active; the % refers to the signal ratio; note: series mostly up to about 38 µM). The procedure, abridged: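 Inhibition of soluble CD47/SIRPalpha ectodomain association by titrated compounds, measured as 665/615 nm time-resolved FRET ratio after sequential 30 min room-temperature incubations.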
(Time-resolved FRET reads energy transfer from a long-lived donor to a nearby acceptor.)

For test [8], the target named is T1, Tyrosine-protein phosphatase non-receptor type substrate 1 (Homo sapiens) + Leukocyte surface antigen CD47 (Homo sapiens). Nature of the test: CD47-SIRPalpha protein protein interaction - HTRF assay qHTS validation (AID 1347058; active = well fitted curve in the direction sought with a large enough effect in the signal ratio, not every such curve was filed as active; the % refers to the signal ratio; note: series mostly up to about 38 µM). A digest of the protocol:
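Soluble extracellular domains (6His-CD47, Avi-tag-biotinylated SIRPalpha) in PBS pH 7.4 with 0.05% IGEPAL CA-630. Compounds were preincubated 30 min at RT with CD47 and anti-His-Eu, then SIRPalpha and SAV-XL665 were added. TR-FRET 665/615 ratio.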

For test [9] the target is unchanged. Put plainly: CD47-SIRPalpha protein protein interaction - Alpha assay qHTS validation (AID 1347059).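 Note: bead proximity luminescence from CD47 binding SIRPalpha after compound preincubation with SIRPalpha.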 A digest of the protocol: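 AlphaScreen signal between CD47-His (12.5 nM) and biotin-SIRPalpha (25 nM) soluble extracellular domains, bead-captured via Ni-NTA and streptavidin. Compounds, in 7-point titrations, met SIRPalpha 30 min before CD47; PBS pH 7.4 with 0.05% IGEPAL.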

The target of test [10] is Parathyroid hormone/parathyroid hormone-related peptide receptor (Homo sapiens) (UniProt Q03431). Put plainly: qHTS for PTHR1 Agonists: Optimization Screen against the NCGC LOPAC library (AID 1347079).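 Note: GloSensor cAMP luminescence in HEK-293 GP2 cells expressing human PTHR1 with IBMX.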 A digest of the protocol:
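Signal increase flags agonism. GP2 cells, derived from HEK-293, express human PTHR1 and a GloSensor cAMP construct.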

Test [11] addresses N-terminal Xaa-Pro-Lys N-methyltransferase 1 (Homo sapiens) (UniProt Q9BV86). Put plainly: qHTS Assay for Inhibitors of N-terminal methyltransferase 1 (NTMT1): LOPAC validation of the NTMT1 SAHH-coupled ThioGlo3 Assay (AID 1347143).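 Note: SAH from peptide methylation measured as thiol fluorescence via SAHH coupling and ThioGlo3; nearly all actives have a fitted effect of over 70% in size.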 Note: potency is the fitted concentration of half-maximal effect. A digest of the protocol: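 NTMT1 125nM + cpds (various conc.), 1 min RT; add SAM 100uM/SAHH 10uM/ThioGlo3 15uM (addition mix). SAHH-coupled thiol detection, Ex340/Em450, t0 and 30 min RT; signal normalized to background. LOPAC 1280-cpd pilot.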

Test [12] concerns Zika virus NS2B-NS3 protease (unlinked). Put plainly: Optimization of GU AMC qHTS for Zika virus inhibitors: Unlinked NS2B-NS3 protease assay (AID 1347151). Note: nearly all actives have a fitted effect of over 80% in size. Note: potency is the fitted concentration of half-maximal effect. The procedure, abridged:
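Unlinked protease (25 nM final); buffer 10 mM Tris-HCl pH 8.0 + 0.01% Tween 20; AMC substrate; 15 min RT, dark; Δfluorescence normalized to no-inhibitor/no-enzyme controls; 4-parameter Hill fit.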

Test [13] has as its target Furin (Homo sapiens) (UniProt P09958). Put plainly: Furin counterscreen qHTS for Zika virus inhibitors (AID 1347149). Note: nearly all actives have a fitted effect of over 70% in size. Note: potency is the fitted concentration of half-maximal effect. The procedure, abridged:
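Counterscreen measures cleavage of 2 microM BOC-RVRR-AMC, below its ~15 microM Km, by 5 nM full-length human furin at pH 7.0 after a 15-min compound preincubation. Inhibition derives from the 15-min fluorescence increase at 37C.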

Test [14] concerns Zika virus NS2B-NS3 protease (linked construct). Nature of the test: Confirmatory screen NINDS AMC qHTS for Zika virus inhibitors (AID 1347152). Note: potency is the fitted concentration of half-maximal effect; nearly all actives have a fitted effect of over 70% in size. The procedure, abridged: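 Enzyme (1 nM, linked construct) was preincubated with compound for 15 minutes at room temperature in 10 mM Tris-HCl pH 8.0 with 0.01% Tween 20. Bz-Nle-Lys-Arg-Arg-AMC was then added to 10 microM, and AMC fluorescence was recorded immediately and after 15 minutes.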

The test system of test [15] is Zika virus NS2B-NS3 protease (unlinked complex). Put plainly: Confirmatory screen GU AMC qHTS for Zika virus inhibitors (AID 1347153).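 Note: enzyme at 25 nM with substrate at 10 µM below its Km of 18.3 µM; potency is the fitted concentration of half-maximal effect; nearly all actives have a fitted effect of over 70% in size.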 The procedure, abridged: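 Noncovalent NS2B hydrophilic domain/NS3 protease complex (25 nM) in 10 mM Tris-HCl pH 8.0, 0.01% Tween 20 was preincubated 15 min at room temperature with compounds. Then 10 µM AMC substrate (Km 18.3 µM) was added; fluorescence was read over 15 min and fitted to a 4-parameter Hill equation.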

Inconclusive results are not listed. Activity calls are given as the source filed them. Unless noted, calls come from the whole dose curve; as a rule, active = well fitted curve in the direction sought with a large enough effect; inconclusive = small, poorly fitted or top-dose-only effect, or another doubt; inactive = no such curve, though single readings can be large; an effect the other way counts as inactive or inconclusive.

T1 sequence (P78324 whole entry, looked up, the tested form may be a part): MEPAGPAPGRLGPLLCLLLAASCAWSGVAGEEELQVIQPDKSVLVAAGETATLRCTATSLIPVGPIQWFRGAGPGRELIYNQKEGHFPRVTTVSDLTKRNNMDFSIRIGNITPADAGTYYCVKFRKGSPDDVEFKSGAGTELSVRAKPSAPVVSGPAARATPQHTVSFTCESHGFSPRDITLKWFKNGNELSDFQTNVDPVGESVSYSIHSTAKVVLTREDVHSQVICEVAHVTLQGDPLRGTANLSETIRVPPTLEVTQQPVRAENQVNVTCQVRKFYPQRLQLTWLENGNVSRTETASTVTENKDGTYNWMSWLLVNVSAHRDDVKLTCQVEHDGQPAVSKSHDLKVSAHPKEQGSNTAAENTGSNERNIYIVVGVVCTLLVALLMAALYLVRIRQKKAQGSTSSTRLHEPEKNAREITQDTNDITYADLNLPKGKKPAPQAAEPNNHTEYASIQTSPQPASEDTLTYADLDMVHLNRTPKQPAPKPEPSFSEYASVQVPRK
T1 sequence (Q08722 whole entry, looked up, the tested form may be a part): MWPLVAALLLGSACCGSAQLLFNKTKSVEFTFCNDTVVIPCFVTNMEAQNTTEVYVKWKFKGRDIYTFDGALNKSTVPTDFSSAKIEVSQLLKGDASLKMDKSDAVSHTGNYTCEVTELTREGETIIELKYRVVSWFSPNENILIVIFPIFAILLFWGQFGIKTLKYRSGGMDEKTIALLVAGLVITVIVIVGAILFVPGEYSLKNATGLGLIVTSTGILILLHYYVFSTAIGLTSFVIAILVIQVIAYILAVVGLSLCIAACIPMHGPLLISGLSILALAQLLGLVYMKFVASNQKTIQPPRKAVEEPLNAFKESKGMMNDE
Sequence of Parathyroid hormone/parathyroid hormone-related peptide receptor (Homo sapiens) (Q03431 whole entry, looked up): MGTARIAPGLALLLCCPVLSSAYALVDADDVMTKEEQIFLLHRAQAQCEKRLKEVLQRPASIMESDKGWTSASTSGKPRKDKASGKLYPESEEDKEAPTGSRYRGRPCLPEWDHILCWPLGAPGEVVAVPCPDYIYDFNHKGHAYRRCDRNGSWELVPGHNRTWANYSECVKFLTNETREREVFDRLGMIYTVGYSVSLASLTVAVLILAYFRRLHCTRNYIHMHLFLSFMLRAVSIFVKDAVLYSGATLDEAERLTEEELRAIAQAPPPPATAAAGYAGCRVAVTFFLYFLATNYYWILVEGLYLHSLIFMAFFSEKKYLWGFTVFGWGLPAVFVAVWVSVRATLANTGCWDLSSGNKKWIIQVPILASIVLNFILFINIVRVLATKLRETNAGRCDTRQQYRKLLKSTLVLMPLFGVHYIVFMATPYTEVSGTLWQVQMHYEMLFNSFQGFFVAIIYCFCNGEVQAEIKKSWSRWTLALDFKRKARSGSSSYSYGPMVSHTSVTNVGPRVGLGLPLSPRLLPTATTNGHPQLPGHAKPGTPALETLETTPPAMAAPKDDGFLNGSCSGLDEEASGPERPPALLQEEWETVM
Sequence of N-terminal Xaa-Pro-Lys N-methyltransferase 1 (Homo sapiens) (Q9BV86 whole entry, looked up): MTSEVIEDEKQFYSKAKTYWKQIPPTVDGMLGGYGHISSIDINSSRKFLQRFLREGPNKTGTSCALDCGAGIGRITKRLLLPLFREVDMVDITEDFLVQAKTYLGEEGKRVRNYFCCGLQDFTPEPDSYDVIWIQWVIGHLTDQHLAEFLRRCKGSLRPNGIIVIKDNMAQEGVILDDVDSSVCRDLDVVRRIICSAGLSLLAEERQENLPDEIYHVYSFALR
Sequence of Atrial natriuretic peptide receptor 2 (Homo sapiens) (P20594 whole entry, looked up): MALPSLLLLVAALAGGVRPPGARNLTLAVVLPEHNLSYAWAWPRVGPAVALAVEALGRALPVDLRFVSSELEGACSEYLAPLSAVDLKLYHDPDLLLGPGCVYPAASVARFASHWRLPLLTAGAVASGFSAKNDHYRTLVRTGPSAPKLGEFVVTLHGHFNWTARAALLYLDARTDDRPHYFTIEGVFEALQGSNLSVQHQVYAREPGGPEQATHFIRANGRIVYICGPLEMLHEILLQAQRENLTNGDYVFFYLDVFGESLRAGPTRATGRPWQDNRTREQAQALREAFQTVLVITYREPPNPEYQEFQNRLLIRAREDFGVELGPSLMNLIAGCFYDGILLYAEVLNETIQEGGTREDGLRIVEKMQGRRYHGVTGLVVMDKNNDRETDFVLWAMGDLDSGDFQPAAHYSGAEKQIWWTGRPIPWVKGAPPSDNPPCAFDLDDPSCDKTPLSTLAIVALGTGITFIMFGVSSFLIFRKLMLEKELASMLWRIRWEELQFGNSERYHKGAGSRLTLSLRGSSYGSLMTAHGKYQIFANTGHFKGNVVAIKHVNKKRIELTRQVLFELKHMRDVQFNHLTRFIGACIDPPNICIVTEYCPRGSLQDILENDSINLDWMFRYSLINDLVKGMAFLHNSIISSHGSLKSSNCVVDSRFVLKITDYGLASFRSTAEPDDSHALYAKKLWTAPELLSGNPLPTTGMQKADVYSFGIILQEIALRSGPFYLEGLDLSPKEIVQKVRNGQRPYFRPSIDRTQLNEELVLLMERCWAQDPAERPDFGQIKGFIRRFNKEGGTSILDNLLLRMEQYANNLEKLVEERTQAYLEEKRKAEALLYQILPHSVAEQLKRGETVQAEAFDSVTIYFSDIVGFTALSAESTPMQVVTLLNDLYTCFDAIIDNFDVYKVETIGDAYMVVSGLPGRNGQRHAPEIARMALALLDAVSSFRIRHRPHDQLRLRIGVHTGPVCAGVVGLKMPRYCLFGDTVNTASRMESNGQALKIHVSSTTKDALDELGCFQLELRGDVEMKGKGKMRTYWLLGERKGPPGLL
Sequence of Atrial natriuretic peptide receptor 1 (Homo sapiens) (P16066 whole entry, looked up): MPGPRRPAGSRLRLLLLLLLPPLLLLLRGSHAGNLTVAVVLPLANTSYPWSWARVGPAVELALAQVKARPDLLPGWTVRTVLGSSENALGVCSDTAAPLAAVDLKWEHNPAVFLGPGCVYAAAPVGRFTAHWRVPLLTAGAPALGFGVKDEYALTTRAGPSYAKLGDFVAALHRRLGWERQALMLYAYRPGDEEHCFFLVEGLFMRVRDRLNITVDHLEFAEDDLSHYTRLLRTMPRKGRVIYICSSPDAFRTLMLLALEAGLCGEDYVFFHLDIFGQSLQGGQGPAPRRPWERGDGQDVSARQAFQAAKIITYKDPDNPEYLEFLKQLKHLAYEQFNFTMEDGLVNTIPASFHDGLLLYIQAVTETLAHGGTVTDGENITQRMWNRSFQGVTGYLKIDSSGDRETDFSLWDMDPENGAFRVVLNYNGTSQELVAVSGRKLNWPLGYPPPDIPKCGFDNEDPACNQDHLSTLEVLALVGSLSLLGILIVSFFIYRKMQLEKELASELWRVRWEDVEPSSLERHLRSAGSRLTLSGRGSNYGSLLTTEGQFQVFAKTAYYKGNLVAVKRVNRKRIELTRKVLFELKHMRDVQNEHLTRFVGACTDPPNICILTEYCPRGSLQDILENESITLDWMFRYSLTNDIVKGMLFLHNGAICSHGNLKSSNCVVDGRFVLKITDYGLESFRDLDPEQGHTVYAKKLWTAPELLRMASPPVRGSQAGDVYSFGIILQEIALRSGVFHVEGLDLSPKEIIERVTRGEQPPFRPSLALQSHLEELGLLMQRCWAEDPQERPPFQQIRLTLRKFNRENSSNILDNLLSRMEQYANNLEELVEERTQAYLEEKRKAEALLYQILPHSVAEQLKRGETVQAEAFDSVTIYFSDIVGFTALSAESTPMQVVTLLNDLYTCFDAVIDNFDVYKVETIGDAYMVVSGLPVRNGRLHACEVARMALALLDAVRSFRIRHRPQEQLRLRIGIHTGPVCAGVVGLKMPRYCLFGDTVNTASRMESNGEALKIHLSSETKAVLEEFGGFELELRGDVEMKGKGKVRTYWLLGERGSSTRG
Sequence of Furin (Homo sapiens) (P09958 whole entry, looked up): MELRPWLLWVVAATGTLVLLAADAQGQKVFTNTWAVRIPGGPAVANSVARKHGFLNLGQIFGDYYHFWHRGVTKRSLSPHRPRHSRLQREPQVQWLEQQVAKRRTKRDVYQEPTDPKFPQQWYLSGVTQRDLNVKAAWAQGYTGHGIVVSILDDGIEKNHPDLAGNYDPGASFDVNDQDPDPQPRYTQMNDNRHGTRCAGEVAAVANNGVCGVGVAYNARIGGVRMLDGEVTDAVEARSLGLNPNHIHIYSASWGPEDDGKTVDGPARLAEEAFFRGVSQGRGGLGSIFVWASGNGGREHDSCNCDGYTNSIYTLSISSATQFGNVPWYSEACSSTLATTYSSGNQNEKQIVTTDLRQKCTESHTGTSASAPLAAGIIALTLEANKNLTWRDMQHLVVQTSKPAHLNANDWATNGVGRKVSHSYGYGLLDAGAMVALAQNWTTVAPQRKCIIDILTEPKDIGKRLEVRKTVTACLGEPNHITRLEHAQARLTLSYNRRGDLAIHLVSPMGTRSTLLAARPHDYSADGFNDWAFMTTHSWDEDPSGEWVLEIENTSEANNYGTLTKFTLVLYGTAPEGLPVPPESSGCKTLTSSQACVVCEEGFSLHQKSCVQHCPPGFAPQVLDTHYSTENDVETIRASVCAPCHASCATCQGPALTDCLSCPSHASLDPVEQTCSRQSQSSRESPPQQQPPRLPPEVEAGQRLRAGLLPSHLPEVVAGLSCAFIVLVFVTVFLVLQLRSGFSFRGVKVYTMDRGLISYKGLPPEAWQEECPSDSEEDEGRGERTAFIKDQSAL

As for `Nc1ncnc2c1ncn2C1CCCC1`, the Potency entry in test [1], in test [2], in [3], in test [4], in [5] and in [6] was “inactive” in each case. The Potency result in test [7], in [9], in [10], in test [11] and in [12] was “inactive” throughout. Besides, in test [8], the outcome was inactive.

In the case of `O=C(O)c1ccccc1Nc1cccc(OCc2ccc3ccccc3n2)c1`, the Potency result in test [1], in [2], in [3], in test [4], in test [5] and in [6] was “inactive” in each case. The Potency entry in test [7], in test [9], in test [10] and in test [13] was “inactive” each time. The result in [8] was inactive. Also, the Potency in test [12] is 29.9 µM (active).

Take `N=C(N)c1ccc(N)cc1`: the Potency result in test [1], in test [2], in test [3], in test [4], in test [5] and in test [6] was “inactive” in each case. In addition, the Potency result in test [7], in test [9], in test [10] and in test [12] was “inactive” each time. For the same compound, the outcome in [8] was inactive.

With `O=C(OCCN1CCOCC1)C1(c2ccccc2)CCCCC1`, the Potency entry in [1], in [2], in test [3], in test [4], in test [5] and in [6] was “inactive” in each case. In addition, the Potency entry in test [7], in test [9], in test [10] and in test [12] was “inactive” each time. Further, the result in test [8] was inactive.

Regarding `NCCCNCCCCNCCCN`, the Potency entry in test [1], in [2], in test [3], in test [4], in test [5] and in test [6] was “inactive” in each case. Also, the Potency entry in test [7], in test [9], in test [10] and in [12] was “inactive” throughout. For the same compound, the outcome in test [8] was inactive.

Regarding `CC[N+](CC)(CC)CC(=O)Nc1c(C)cccc1C`, the Potency entry in test [1], in test [2], in test [3], in test [4], in [5] and in test [6] was “inactive” throughout. For the same compound, the Potency entry in test [7], in test [9], in test [10], in [11] and in test [12] was “inactive” throughout. The outcome in test [8] was inactive.

On to `NC1(C(=O)O)CC1`, for which the Potency entry in test [1], in test [2], in test [3], in test [4], in [5] and in [6] was “inactive” throughout. Moreover, the Potency result in test [7], in test [9], in test [10], in test [11] and in [12] was “inactive” in each case. Also, the result in test [8] was inactive.

For `Fc1ccc(CN(C2=NCCN2)c2c(Cl)cccc2Cl)cc1`, the Potency entry in test [1], in test [2], in [3], in test [4], in test [5] and in [6] was “inactive” throughout. For the same compound, the Potency entry in [7], in [9], in [10], in test [11] and in [12] was “inactive” throughout. Besides, the outcome in test [8] was inactive.

Regarding `Nc1ncnc2c1ncn2C1CCCO1` (stereo unspecified), the Potency result in [1], in test [2], in test [3], in [4], in test [5] and in test [6] was “inactive” in each case. Further, the Potency result in test [7], in test [9], in test [10], in [11] and in [12] was “inactive” each time. Further, the result in test [8] was inactive.

For the compound `CCN(CC)CCOC(=O)c1cc(Cl)c(N)cc1OC`, the Potency result in [1], in [2], in test [3], in test [4], in test [5] and in [6] was “inactive” throughout. Moreover, the Potency entry in [7], in test [9], in test [10] and in test [12] was “inactive” in each case. Also, the result in test [8] was inactive.

In the case of `C[C@]12C=CC(=O)C=C1CC[C@@H]1C2=CC[C@]2(C)[C@@H](C(=O)CN3CCN(c4cc(N5CCCC5)nc(N5CCCC5)n4)CC3)CC[C@@H]12`, the Potency result in test [1], in test [2], in [3], in test [4], in test [5] and in test [6] was “inactive” each time. For the same compound, the Potency result in test [7], in test [9], in [10] and in test [12] was “inactive” each time. The result in test [8] was inactive.

In the case of `CC(N)(C(=O)O)c1ccc(C(=O)O)cc1` (stereo unspecified), the Potency result in test [1], in test [2], in [3], in test [4], in test [5] and in test [6] was “inactive” each time. Moreover, the Potency entry in [7], in test [9], in test [10], in test [11] and in test [12] was “inactive” in each case. Besides, the result in test [8] was inactive.

As for `Oc1ccc(Cn2cc[nH]c2=S)cc1`, the Potency result in test [1], in test [2], in test [3], in [4], in test [5] and in test [6] was “inactive” throughout. In addition, the Potency result in test [7], in test [9], in test [10] and in [12] was “inactive” throughout. The outcome in test [8] was inactive. Further, in [11], the Potency was 50.1 µM (active).

As for `C/C(=C\c1ccc(C(=O)O)cc1)c1ccc2c(c1)C(C)(C)CCC2(C)C`, the Potency result in test [1], in test [2], in test [3], in test [4], in [5] and in test [6] was “inactive” each time. The Potency result in [7], in [9] and in [10] was “inactive” in each case. Further, the result in [8] was inactive. For the same compound, the Potency was 21.5 µM (active) in [13], 10.6 µM (active) in test [12], 24.1 µM (active) in test [14] and 24.1 µM (active) in test [15].

Take `Nc1ccc(CCNc2ncnc3c2ncn3C2OC(CO)C(O)C2O)cc1` (stereo unspecified): the Potency result in [1], in [2], in test [3], in test [4], in test [5] and in [6] was “inactive” in each case. Moreover, the Potency entry in test [7], in test [9], in test [10] and in test [12] was “inactive” each time. Besides, the result in test [8] was inactive.

Take `O=C(O)/C=C/c1ccc(O)c(O)c1`: the Potency result in [1], in test [2], in [3], in [4], in [5] and in test [6] was “inactive” throughout. Also, the Potency result in [7], in test [9], in [10] and in test [12] was “inactive” each time. The outcome in [8] was inactive. Moreover, the Potency in [11] was 44.7 µM (active).

With `COc1cc(C(O)CO)ccc1O` (stereo unspecified), the Potency entry in test [1], in test [2], in test [3], in [4], in test [5] and in test [6] was “inactive” each time. The Potency entry in test [7], in [9], in test [10], in test [11] and in test [12] was “inactive” in each case. Moreover, in test [8], the outcome was inactive.

In the case of `CN(C)CCCc1cc(C(=O)Nc2ccc(-c3ccncc3)cc2)ccc1O`, the Potency result in [1], in test [2], in test [3], in [4], in test [5] and in [6] was “inactive” in each case. The Potency result in [7], in test [9], in test [10] and in [12] was “inactive” in each case. In addition, the outcome in test [8] was inactive.
